Experimental data published in ChEMBL document CHEMBL3988442, “University of Dundee, Small-Polar-MMV Screening Library” (2021).
For some of these results: Measured potencies and affinities stand elsewhere.

Experiments:
Parameters in all cases: scale not given: direction of the effect not stated beside the values
[1] = target: Protein translocase subunit SecA (Escherichia coli (strain K12)) (UniProt P10408); assay: Assay to Identify E. coli SecA ATPase Inhibitors; type: functional; conditions: 30 µM
[2] = target: T1, Ubiquitin-activating enzyme e1, putative (Leishmania donovani (strain BPK282A1)) (UniProt E9BSI1); assay: Leishmania donovani Ubiquitin Activating Enzyme (LdE1); type: functional; conditions: 30 µM
T1 sequence (whole entry): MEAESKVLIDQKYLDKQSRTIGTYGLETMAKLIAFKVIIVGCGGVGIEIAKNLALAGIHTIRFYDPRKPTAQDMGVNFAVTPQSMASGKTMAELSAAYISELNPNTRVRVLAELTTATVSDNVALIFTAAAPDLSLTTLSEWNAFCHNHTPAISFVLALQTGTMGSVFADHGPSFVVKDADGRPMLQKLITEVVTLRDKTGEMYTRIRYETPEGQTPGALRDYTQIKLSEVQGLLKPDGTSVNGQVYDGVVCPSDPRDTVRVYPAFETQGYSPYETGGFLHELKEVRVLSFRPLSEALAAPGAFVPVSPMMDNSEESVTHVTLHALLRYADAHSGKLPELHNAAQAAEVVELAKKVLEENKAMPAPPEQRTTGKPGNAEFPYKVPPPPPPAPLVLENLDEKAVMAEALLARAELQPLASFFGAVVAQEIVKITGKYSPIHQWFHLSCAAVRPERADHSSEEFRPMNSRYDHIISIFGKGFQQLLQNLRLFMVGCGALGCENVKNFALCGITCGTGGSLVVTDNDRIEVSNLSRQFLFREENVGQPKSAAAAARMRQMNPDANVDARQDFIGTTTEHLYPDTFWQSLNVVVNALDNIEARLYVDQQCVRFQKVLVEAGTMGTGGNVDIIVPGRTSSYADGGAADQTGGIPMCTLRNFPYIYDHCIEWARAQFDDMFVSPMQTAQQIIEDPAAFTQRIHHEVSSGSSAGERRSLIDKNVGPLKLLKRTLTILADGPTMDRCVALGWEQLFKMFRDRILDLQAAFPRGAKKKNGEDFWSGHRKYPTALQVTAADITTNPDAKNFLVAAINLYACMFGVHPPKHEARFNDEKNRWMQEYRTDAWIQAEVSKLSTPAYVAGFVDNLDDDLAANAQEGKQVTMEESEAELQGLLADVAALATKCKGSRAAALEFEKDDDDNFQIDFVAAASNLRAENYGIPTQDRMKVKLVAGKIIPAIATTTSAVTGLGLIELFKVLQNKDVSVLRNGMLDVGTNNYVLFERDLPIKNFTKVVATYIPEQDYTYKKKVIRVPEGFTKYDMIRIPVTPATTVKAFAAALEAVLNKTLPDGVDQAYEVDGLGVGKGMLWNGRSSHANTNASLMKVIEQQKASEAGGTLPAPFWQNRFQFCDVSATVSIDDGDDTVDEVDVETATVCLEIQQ

[3] = target: AMP-activated protein kinase, AMPK (Homo sapiens) (UniProt P54646+O43741+P54619+Q9UGJ0+Q9Y478+Q13131+Q9UGI9); assay: AMP-dependent Kinase enzyme assay. An in vitro enzyme assay that detects ADP turnover that is directly proportional to AMPK activity. This uses naive AMPK that is activated during the assay with MK-8722; type: functional; conditions: 30 µM
[4] = target: Sialic acid-binding Ig-like lectin 9 (Homo sapiens) (UniProt Q9Y336); assay: Hs-Siglec9 ALPHAscreen SOP 20170721; conditions: 10 µM
Trypanosoma cruzi = assay: Trypanosoma cruzi phosphomannomutase and mannose-1-phosphate guanylyltransferase assay; type: functional; conditions: 10 µM
[5] = target: T2, Arginase-2, mitochondrial (Homo sapiens) (UniProt P78540); assay: in vitro enzyme assay to detect the production of urea directly proportional to the activity of Arginase II; type: functional; conditions: 33.3 µM; further: in the data most compounds retested in dose-response had high values
T2 sequence (whole entry): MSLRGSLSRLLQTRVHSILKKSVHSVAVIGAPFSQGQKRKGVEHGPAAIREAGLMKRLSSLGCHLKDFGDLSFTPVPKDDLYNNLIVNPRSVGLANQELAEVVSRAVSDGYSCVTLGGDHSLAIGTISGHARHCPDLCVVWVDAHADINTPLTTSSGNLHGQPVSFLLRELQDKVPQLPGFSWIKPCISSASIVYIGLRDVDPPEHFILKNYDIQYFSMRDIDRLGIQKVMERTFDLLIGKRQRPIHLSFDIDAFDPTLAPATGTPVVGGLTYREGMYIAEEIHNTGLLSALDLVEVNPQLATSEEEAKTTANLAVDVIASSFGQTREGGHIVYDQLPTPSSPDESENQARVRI

[6] = target: T3, Proteasome subunit beta (Trypanosoma cruzi) (UniProt O96673); assay: Trypanosoma cruzi proteasome chymotrypsin-like activity (TcProtChymo) assay.; further: in the data most compounds retested in dose-response had high values; type: functional; conditions: 9.37 µM
T3 sequence (whole entry): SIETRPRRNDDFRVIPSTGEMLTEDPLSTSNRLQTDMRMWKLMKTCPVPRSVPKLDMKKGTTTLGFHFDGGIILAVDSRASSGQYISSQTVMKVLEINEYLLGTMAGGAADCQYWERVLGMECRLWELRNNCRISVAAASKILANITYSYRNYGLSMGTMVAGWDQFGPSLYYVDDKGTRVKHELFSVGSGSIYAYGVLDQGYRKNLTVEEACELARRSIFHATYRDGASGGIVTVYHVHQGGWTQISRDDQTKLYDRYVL

Homo sapiens = species on record: Homo sapiens; assay: To identify inhibition of the IFN signalling (Jak-Stat) pathway via expression of an eGFP reporter gene under the control of an IFN-stimulated response element (ISRE) containing MxA promoter.; type: functional; conditions: 30 µM
[7] = target: T4, Tyrosyl-tRNA synthetase, putative (Trypanosoma cruzi (strain CL Brener)) (UniProt Q4DSP6); assay: Trypanosoma cruzi tyrosyl tRNA synthetase (TcYRS) _High Tyrosine SOP; type: functional; conditions: 30 µM; further: in the data most compounds retested in dose-response had high values
T4 sequence (whole entry): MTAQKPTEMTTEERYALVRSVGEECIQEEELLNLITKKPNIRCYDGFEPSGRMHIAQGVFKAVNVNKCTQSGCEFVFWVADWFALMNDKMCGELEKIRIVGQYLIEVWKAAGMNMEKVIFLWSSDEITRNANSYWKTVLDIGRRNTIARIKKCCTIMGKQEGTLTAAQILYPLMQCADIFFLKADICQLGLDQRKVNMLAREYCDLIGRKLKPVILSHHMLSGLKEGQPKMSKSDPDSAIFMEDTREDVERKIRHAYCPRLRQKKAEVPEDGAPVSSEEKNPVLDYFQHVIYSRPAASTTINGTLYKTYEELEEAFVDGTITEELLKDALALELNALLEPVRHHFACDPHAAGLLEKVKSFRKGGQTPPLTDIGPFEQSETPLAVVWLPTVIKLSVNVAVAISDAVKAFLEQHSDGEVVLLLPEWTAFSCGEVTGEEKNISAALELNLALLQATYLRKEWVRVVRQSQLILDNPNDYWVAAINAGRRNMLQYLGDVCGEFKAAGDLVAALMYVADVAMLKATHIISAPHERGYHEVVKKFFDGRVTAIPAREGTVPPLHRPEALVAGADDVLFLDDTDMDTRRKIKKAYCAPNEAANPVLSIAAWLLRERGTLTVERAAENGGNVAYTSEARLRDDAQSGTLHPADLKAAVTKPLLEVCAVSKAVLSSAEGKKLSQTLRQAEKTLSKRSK

[8] = target: T4, Tyrosyl-tRNA synthetase, putative (Trypanosoma cruzi (strain CL Brener)); assay: Trypanosoma cruzi tyrosyl tRNA synthetase (TcYRS) SOP; type: functional; conditions: 30 µM
[9] = target: Chromo domain-containing protein 1 (Saccharomyces cerevisiae (strain ATCC 204508 / S288c) (Baker's yeast)) (UniProt P32657); assay: ScCHD-1 Enzyme Inhibition Assay; type: functional; conditions: 30 µM; further: in the data most compounds retested in dose-response had high values
Chromo domain-containing protein 1 (Saccharomyces cerevisiae (strain ATCC 204508 / S288c) (Baker's yeast)), sequence (P32657 whole entry, the tested form may be a part): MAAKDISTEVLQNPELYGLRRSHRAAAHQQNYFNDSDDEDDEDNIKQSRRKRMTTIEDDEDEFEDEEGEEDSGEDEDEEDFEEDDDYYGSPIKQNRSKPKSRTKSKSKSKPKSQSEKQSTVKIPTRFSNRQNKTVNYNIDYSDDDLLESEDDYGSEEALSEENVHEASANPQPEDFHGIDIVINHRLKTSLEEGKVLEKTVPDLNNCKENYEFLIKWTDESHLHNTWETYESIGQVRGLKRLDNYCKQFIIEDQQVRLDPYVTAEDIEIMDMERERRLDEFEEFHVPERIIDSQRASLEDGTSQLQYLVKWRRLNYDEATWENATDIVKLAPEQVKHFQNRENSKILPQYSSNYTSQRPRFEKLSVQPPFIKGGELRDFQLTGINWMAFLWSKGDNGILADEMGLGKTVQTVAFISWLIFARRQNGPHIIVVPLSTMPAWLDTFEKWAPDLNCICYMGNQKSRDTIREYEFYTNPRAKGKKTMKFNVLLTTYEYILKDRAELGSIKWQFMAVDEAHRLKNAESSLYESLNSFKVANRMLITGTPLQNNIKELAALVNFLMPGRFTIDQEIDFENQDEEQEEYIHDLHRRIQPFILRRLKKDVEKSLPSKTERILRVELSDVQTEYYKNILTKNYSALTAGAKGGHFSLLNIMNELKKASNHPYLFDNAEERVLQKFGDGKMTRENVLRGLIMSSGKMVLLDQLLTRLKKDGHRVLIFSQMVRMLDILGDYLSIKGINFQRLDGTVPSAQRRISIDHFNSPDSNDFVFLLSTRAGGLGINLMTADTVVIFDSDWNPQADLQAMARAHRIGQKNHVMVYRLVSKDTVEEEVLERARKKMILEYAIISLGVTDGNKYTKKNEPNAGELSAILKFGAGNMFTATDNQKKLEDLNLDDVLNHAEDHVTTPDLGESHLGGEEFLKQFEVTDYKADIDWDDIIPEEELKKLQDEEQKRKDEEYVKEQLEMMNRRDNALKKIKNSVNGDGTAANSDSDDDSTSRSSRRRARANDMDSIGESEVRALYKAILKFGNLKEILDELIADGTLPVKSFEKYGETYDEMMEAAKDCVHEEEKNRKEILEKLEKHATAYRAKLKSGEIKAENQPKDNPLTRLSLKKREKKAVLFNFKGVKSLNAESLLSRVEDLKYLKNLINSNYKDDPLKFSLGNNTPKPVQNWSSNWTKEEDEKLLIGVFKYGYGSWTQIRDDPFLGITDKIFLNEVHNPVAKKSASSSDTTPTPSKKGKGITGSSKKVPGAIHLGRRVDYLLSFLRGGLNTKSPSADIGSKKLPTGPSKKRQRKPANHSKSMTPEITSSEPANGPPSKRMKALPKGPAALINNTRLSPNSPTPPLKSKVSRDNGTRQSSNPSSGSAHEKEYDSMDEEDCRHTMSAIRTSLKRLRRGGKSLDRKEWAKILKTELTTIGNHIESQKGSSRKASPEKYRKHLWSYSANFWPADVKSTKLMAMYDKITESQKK

Protein translocase subunit SecA (Escherichia coli (strain K12)), sequence (P10408 whole entry): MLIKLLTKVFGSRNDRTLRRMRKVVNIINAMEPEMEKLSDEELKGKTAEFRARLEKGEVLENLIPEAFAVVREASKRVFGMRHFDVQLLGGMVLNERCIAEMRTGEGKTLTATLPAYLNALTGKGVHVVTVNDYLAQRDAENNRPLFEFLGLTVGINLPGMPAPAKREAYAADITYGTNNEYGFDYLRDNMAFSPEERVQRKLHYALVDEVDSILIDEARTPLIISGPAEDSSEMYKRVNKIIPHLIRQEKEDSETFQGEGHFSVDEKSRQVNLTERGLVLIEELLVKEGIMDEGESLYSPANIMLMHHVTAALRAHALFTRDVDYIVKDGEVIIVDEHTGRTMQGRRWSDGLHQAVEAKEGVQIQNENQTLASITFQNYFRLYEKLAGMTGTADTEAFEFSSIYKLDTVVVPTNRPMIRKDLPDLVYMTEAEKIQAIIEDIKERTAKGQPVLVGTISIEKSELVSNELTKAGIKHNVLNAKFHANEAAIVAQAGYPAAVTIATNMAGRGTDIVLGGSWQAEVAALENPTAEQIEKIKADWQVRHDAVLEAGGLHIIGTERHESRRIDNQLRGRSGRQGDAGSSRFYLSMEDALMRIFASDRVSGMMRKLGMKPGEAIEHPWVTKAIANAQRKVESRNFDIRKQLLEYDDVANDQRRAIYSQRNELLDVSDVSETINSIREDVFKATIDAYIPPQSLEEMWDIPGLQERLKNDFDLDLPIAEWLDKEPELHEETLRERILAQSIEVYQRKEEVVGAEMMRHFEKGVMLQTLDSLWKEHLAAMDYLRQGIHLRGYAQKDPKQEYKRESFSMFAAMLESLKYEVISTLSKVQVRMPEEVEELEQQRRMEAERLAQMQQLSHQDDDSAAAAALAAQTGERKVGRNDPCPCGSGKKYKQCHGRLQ
Sialic acid-binding Ig-like lectin 9 (Homo sapiens), sequence (Q9Y336 whole entry): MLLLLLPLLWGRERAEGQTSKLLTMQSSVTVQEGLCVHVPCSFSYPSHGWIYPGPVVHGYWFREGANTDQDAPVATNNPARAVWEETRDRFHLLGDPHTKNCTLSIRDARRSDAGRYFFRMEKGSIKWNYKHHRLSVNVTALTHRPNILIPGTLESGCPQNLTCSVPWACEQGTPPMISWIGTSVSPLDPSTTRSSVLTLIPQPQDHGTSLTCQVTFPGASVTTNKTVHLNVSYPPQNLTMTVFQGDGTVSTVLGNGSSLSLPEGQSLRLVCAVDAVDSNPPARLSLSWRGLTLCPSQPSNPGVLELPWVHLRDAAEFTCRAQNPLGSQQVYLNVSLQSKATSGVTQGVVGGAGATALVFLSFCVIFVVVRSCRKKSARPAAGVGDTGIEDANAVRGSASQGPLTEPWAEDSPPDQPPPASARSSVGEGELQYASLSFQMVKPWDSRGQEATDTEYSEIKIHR

`CC(C)Cc1cc(C(=O)NCCc2ccc(S(C)(=O)=O)cc2)[nH]n1` showed a Percent Effect [1] of -3.28%, a Percent Effect [2] of 2.63% and a Percent Effect [3] of 9.53%. For the same molecule, the Percent Effect [4] was 3.29%, the Percent Effect (Trypanosoma cruzi) was 3.8% and the Percent Effect [5] was 0%. The Percent Effect [6] was 12.9%, the Percent Effect (Homo sapiens) was 24% and the Percent Effect [7] was 0%. The Percent Effect [8] was 10.4% and the Percent Effect [9] was -3.35%.

For `c1ncn(CC2CN(CC3CCCC3)CCO2)n1` (stereo not drawn), the Percent Effect [1] was -3.42%, the Percent Effect [2] was 11.4% and the Percent Effect [3] was -1.94%. The Percent Effect [4] was -0.971%, the Percent Effect (Trypanosoma cruzi) was -1.54% and the Percent Effect [5] was 6.24%. For the same molecule, the Percent Effect [6] was 11.8%, the Percent Effect (Homo sapiens) was 10.9% and the Percent Effect [7] was 0%. The Percent Effect [8] was 7.59% and the Percent Effect [9] was -14%.

For `COCC(=O)N1CCCC1c1ccnc(Nc2cnccn2)n1` (stereo not drawn), the Percent Effect [1] was -3.17%, the Percent Effect [2] was 12.2% and the Percent Effect [3] was 9.2%. For the same molecule, the Percent Effect [4] was 8.04%, the Percent Effect (Trypanosoma cruzi) was -0.395% and the Percent Effect [5] was 0.232%. It also gave a Percent Effect [6] of 10.3%, a Percent Effect (Homo sapiens) of -10.9% and a Percent Effect [7] of 12.9%. For the same molecule, the Percent Effect [8] was 22.1% and the Percent Effect [9] was -7.89%.

For `CCC1CN(CC(=O)N2CCC2)CCN1CCOC` (stereo not drawn), the Percent Effect [1] was -2.71%, the Percent Effect [2] was 13.5% and the Percent Effect [3] was -12.7%. For the same molecule, the Percent Effect [4] was 13.2%, the Percent Effect (Trypanosoma cruzi) was 3.49% and the Percent Effect [5] was -8.82%. The Percent Effect [6] was 7.03%, the Percent Effect (Homo sapiens) was 1.78% and the Percent Effect [7] was 8.37%. It also gave a Percent Effect [8] of 28.4% and a Percent Effect [9] of -9.71%.

In the case of `CS(=O)(=O)c1ccc(CNCC2CCN(CCO)CC2)cc1`, the Percent Effect [1] is reported as -6.48%, the Percent Effect [2] is reported as 0% and the Percent Effect [3] is reported as -13.5%. The Percent Effect [4] was 3.88%, the Percent Effect (Trypanosoma cruzi) was -4.9% and the Percent Effect [5] was -3.64%. It also gave a Percent Effect [6] of 6.03%, a Percent Effect (Homo sapiens) of 21.2% and a Percent Effect [7] of -2.15%. It also gave a Percent Effect [8] of -5% and a Percent Effect [9] of -3.22%.

With `CCn1nc(CNC(=O)C2CC(=O)N(C3CCCC3)C2)c2ccccc21` (stereo not drawn) the Percent Effect [1] was -9.13%, the Percent Effect [2] was 2.7% and the Percent Effect [3] was 3.05%. It also gave a Percent Effect [4] of 28.4%, a Percent Effect (Trypanosoma cruzi) of -1.74% and a Percent Effect [5] of -2.86%. For the same molecule, the Percent Effect [6] was 3.79%, the Percent Effect (Homo sapiens) was 10.4% and the Percent Effect [7] was -0.529%. For the same molecule, the Percent Effect [8] was 2.44% and the Percent Effect [9] was -3.19%.

`O=C(NC1CCCN(c2ncccn2)C1)c1ccoc1` (stereo not drawn) gave a Percent Effect [1] of -3.61%, a Percent Effect [2] of 23.7% and a Percent Effect [3] of -4.63%. The Percent Effect [4] was -9.78%, the Percent Effect (Trypanosoma cruzi) was -0.487% and the Percent Effect [5] was 2.37%. For the same molecule, the Percent Effect [6] was 8.34%, the Percent Effect (Homo sapiens) was 8.15% and the Percent Effect [7] was 3.19%. For the same molecule, the Percent Effect [8] was 15.6% and the Percent Effect [9] was -9.61%.

For `CCCNC(=O)N1CCN(Cc2cc(C)no2)CC1`, the Percent Effect [1] was -3.25%, the Percent Effect [2] was 23.7% and the Percent Effect [3] was -8.42%. It also gave a Percent Effect [4] of -2.41%, a Percent Effect (Trypanosoma cruzi) of 6.07% and a Percent Effect [5] of -2.16%. It also gave a Percent Effect [6] of 17.5%, a Percent Effect (Homo sapiens) of 2.72% and a Percent Effect [7] of 8.37%. For the same molecule, the Percent Effect [8] was 23.5% and the Percent Effect [9] was -7.68%.
